The values below come from PubChem BioAssay (EPA / NIEHS).

The term AC50 denotes the midpoint of the concentration-response curve, whichever way the signal moves.

Active and inactive are the calls of the source. The calls were made as follows: active = hit-call score of the fitted dose curve at least 0.9, where 1 is the maximum; inactive = score below 0.9.

A short description of this assay: ATG_RORE_CIS: Attagene CIS-FACTORIAL HepG2 Assay for human RAR-related Orphan Receptor Element (RORE) (AID 2282959). To be noted: HepG2 Attagene cis-factorial RORE reporter, mRNA; actives raise or lower the signal. Here is the method: ATG_CIS is a cell-based, multiplexed-readout assay that uses HepG2, a human liver cell line, with measurements taken at 24 hours after chemical dosing in a 24-well plate.ATG_RORE_CIS is one of 52 assay component(s) measured or calculated from the ATG_CIS assay. It is designed to make measurements of mRNA induction, a form of inducible reporter, as detected with fluorescence intensity signals by Reverse transcription polymerase chain reaction (RT-PCR) and Capillary electrophoresis technology.Data from the assay component ATG_RORE_CIS was analyzed into 1 assay endpoint. This assay endpoint, ATG_RORE_CIS, was analyzed with bidirectional fitting relative to DMSO as the negative control and baseline of activity. Using a type of inducible reporter, measures of mRNA for gain or loss-of-signal activity can be used to understand the reporter gene at the transcription factor-level as they relate to the gene RORA and RORB and RORC. Furthermore, this assay endpoint can be referred to as a primary readout, because this assay has produced multiple assay endpoints where this one serves a reporter gene function. To generalize the intended target to other relatable targets, this assay endpoint is annotated to the nuclear receptor intended target family, where the subfamily is orphan.
Human liver HepG2 cells are transiently transfected with multiple reporter transcription units (MRTUs) in 6-well plates using FuGene 6 reagent (Roche; 3 ml FuGene/1 mg DNA). The MRTU constructs are regulated by a cis-regulating element (promoter). […] A major difference between the CIS and TRANS system is that in CIS activities of endogenous TFs are measured, whereas the TRANS assay evaluates changes in activities of exogenous, chimeric NR-Gal4 proteins. […] At the end of 24 hour incubation, total RNA was isolated using TriZol reagent (Invitrogen). The isolated RNA is then reverse-transcribed using oligo(dT) primer and Mo-MLV reverse transcriptase (Invitrogen) with DNAse I (Ambion) treatment for 30 min. The one-tenth of the produced cDNA was amplified by PCR using Taq DNA polymerase (Invitrogen) and two reporter sequence-specific primers. The PCR products were fluorescently labeled by primer extension with 6-arboxyfluorescein (6-FAM) 5'-labeled reporter sequence-specific primer (2 min at 95 C, 20 s at 68 C and 10 min at 72 C) and these products were digested with 5U of HpaI (New England Biolabs) for 2h at 37 C. The fragments were purified using Qiaquick PCR columns (Qiagen), analyzed on an ABI 3130xL genetic analyzer (Applied Biosystems) with peak positions identified by using a set of X-rhodamine (ROX)-labeled MapMarker1000 molecular weight standards (BioVentures). The raw capillary electrophoresis data was processed using Attagraph software (Attagene).
`CC(=O)Oc1ccc(C(C)=O)cc1`: the molecule was called inactive. The same measure, in the same setting: under `NC(=O)c1ccccc1O` stands “inactive”; under `Nc1cccc(C(F)(F)F)c1`, “inactive”. For the molecule `O=[N+]([O-])c1ccc(CO)cc1`, the result was inactive. For the molecule `CC=CC(F)(F)C(F)(F)C(F)(F)F`, the result was inactive.

On to `CCCCCCCCO[C@@H]1O[C@H](CO)[C@@H](O)[C@H](O)[C@H]1O`, for which the molecule was called inactive. Take `COc1ccc2nc(N)sc2c1`: the outcome was inactive. Turning to `CC1=NN(c2cc(S(=O)(=O)O)ccc2Cl)C(=O)C1N=Nc1ccccc1` (stereo not given), the call was inactive. As to `CCCCCC/C=C/C=O`, the call was inactive.

For the molecule `CCCCCc1ccc(Cl)cc1`, the call was inactive. Same read-out and setting: the result for `CC(=O)Oc1ccc(C)cc1` reads “inactive”; that for `COC(=O)c1sccc1S(N)(=O)=O`, “inactive”; that for `CC1(C)[C@H]2CC[C@]1(C)C(=O)C2`, “inactive”. With `O=S(=O)(O)CC(O)CCl` (stereo not given), the result was inactive.

For the molecule `C=CCCCCCCCCC(=O)OCCCC`, the result was inactive.

With `CCOC(=O)N1CCC(=C2c3ccc(Cl)cc3CCc3cccnc32)CC1`, the AC50 was 3.42 µM (active). `N#[N+]c1ccc2c(S(=O)(=O)[O-])cccc2c1O`: the molecule was called inactive. Regarding `CCOc1ccc(N)c([N+](=O)[O-])c1`, the molecule was classed as inactive.

Regarding `CCCCOCCOC(=O)COc1nc(Cl)c(Cl)cc1Cl`, the result was inactive.

Regarding `CCCCCCCCCCOC(C)=O`, the result was inactive. Turning to `CC(=O)OCC(=O)[C@@]12N=C(C)O[C@@H]1C[C@H]1[C@@H]3CCC4=CC(=O)C=C[C@]4(C)[C@H]3[C@@H](O)C[C@@]12C`, the molecule was classed as inactive. Consider `CCO[Si](C)(OCC)OCC`, for which the call was inactive. With `CCCC(C)CCC(C)=O` (stereo not given), the molecule was classed as inactive. As for `COc1cc(C)ccc1C(C)C`, the molecule was called inactive. Turning to `COc1ccc([C@@H]2CC(=O)c3c(O)cc(O[C@@H]4O[C@H](CO[C@@H]5O[C@@H](C)[C@H](O)[C@@H](O)[C@H]5O)[C@@H](O)[C@H](O)[C@H]4O)cc3O2)cc1OC`, the molecule was called inactive.

In the case of `C=C(C)C(=O)OCCO`, the outcome was inactive. Same read-out and setting: under `O=C(O)c1cc2ccccc2nc1C(=O)O` stands “inactive”. The same measure, in the same setting: under `C=CC(=O)OCCC(=O)O` stands “inactive”; under `CC(=O)c1ccc2c(c1)CCCC2`, “inactive”. On the same count and under the same terms, the result for `Cc1ccc(C2OC[C@@H]3OC(c4ccc(C)cc4)O[C@H]([C@H](O)CO)[C@@H]3O2)cc1` (stereo not given in full) reads “inactive”; that for `CC1=Nc2ccc3ccccc3c2C1(C)C`, “inactive”. `Nc1ccc(Cl)cc1Cl`: the call was inactive. As for `Clc1nc2ccccc2s1`, the molecule was classed as inactive. The same measure, in the same setting: the result for `CCOCC(=O)O` reads “inactive”; that for `OC1CCCCCCCCCCC1`, “inactive”. Consider `CCOC(=O)CC`, for which the molecule was called inactive.

For `O=S(=O)(O)c1ccc2cc(O)c(S(=O)(=O)O)cc2c1`, the call was inactive. On to `O=C1C(N(CO)C(=O)NCO)N(CO)C(=O)N1CO` (stereo not given), for which the molecule was classed as inactive. Regarding `CC(C)c1ccc(C=O)cc1`, the molecule was classed as inactive. As to `Cc1cccc(C(=O)O)c1`, the result was inactive.
